According to PubChem BioAssay:
Several values for one entry are separate records, joined by “and”; a condition that tells them apart may be missing. Identical values can stand only once. For some of these results: Potency and affinity values are given separately. More than one record can exist for a structure, and the calls need not agree. Activity calls are given as the source filed them. Unless noted, no rule for the calls is given here.

Experiments:
[1] = antimalarial activity against Dd2 strain (AID 2302;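 active = growth inhibition above 50% at the single 2 µM test dose, taken to imply half-maximal potency below 2 µM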;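 also: 0% = DMSO untreated growth and 100% = chloroquine plus artemisinin killed control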); conditions: P. falciparum Dd2 in RBCs, LDH growth readout, 72 h; at 2 µM; stronger effect = higher value
[2] = HepG2 cytotoxicity, primary screen, cytotoxicity control for P. falciparum antimalarial project, cell-based, ATP luminescence (AID 2303;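 active = inhibition above 50%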;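 also: 0% = DMSO wells and 100% = digitonin-killed cells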); conditions: HepG2 viability, 24-48 h, at 10 µM, stronger effect = higher value
[3] = target: L-lactate dehydrogenase (Plasmodium falciparum (isolate CDC / Honduras)) (UniProt Q27743); assay: PfLDH activity inhibition – cell lysate, 3D7 strain, counter-screen for P. falciparum growth inhibition project (AID 2304);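 also: 0% = vehicle and 100% = reference inhibitor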; conditions: P. falciparum 3D7 crude extract, LDH APAD/NBT absorbance; at 2 µM; stronger effect = higher value
Chain of L-lactate dehydrogenase (Plasmodium falciparum (isolate CDC / Honduras)) (Q27743 whole entry, looked up): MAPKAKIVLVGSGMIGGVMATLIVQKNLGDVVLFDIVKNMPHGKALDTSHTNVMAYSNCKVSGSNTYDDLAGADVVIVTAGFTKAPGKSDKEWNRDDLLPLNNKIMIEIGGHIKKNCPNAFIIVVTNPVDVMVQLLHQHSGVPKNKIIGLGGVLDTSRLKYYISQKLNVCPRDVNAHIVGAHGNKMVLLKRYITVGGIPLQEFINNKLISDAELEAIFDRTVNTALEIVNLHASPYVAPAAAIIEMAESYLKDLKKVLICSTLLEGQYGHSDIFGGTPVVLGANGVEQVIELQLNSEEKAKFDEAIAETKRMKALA

[4] = inhibition of 3D7 malaria parasite growth – strain 3D7 (AID 2306);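 also: 0% = DMSO wells and 100% = chloroquine plus artemisinin control wells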; conditions: P. falciparum 3D7 erythrocytic growth, LDH absorbance, 72 h; at 2 µM; stronger effect = higher value
[5] = target: Calcium-dependent protein kinase 1 (Plasmodium falciparum (isolate 3D7)) (UniProt P62344); assay: PfCDPK1 kinase inhibitors, biochemical, TCAMS library (AID 1159585; cut-off not given, nearly all actives have IC50 up to about 0.98 µM;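 also: inhibitors leave more ATP so luminescence rises with inhibition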); conditions: recombinant PfCDPK1, Kinase-Glo ATP depletion luminescence
Chain of Calcium-dependent protein kinase 1 (Plasmodium falciparum (isolate 3D7)) (P62344 whole entry, looked up): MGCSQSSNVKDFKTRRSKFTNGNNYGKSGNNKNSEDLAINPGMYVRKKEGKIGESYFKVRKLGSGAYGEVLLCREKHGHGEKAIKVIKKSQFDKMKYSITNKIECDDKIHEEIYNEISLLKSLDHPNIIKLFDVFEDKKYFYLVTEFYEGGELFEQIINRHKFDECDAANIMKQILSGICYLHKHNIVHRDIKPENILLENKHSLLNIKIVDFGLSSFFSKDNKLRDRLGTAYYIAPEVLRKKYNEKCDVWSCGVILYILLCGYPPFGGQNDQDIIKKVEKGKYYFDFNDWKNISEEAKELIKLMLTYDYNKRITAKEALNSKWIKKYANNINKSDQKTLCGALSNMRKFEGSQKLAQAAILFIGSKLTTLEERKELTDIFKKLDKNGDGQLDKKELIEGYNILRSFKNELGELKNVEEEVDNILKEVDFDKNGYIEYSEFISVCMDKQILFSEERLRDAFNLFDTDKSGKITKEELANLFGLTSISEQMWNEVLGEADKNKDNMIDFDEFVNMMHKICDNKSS

[6] = target: Plasmodium falciparum protein kinase 6 (PK6, PF3D7_1337100) (UniProt Q8IDW1); assay: PfPK6 kinase inhibitors, biochemical, TCAMS library (AID 1159586); conditions: recombinant PfPK6, Kinase-Glo ATP depletion luminescence
Chain of Plasmodium falciparum protein kinase 6 (PK6, PF3D7_1337100) (Q8IDW1 1-305): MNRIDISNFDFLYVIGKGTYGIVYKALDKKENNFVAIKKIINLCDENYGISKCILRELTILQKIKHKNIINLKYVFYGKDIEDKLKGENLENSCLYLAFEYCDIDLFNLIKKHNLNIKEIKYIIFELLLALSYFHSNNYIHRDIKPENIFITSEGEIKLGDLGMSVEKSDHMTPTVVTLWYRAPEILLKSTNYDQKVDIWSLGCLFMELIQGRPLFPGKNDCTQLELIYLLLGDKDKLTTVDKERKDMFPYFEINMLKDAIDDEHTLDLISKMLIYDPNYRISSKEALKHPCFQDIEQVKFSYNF

[7] = target: Protein kinase 7 (PK7), Plasmodium falciparum 3D7 (PF3D7_0213400) (UniProt Q7YTF7); assay: inhibition of Plasmodium PK7 catalytic activity – biochemical, TCAMS antimalarial set, Kinase-Glo luminescence (AID 1159587); conditions: recombinant PfPK7, Kinase-Glo ATP depletion luminescence
Chain of Protein kinase 7 (PK7), Plasmodium falciparum 3D7 (PF3D7_0213400) (Q7YTF7 1-343): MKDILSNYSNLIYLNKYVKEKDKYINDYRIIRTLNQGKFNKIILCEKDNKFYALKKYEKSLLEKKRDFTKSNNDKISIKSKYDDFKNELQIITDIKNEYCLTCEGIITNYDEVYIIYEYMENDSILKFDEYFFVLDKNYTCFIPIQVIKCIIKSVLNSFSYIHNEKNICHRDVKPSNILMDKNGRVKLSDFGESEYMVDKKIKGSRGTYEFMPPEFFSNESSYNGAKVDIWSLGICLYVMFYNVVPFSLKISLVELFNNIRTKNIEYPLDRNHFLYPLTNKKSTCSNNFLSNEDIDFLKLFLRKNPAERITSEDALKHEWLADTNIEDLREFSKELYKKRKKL

[8] = target: Calcium-dependent protein kinase 4 (Plasmodium falciparum (isolate 3D7)) (UniProt Q8IBS5); assay: PfCDPK4 kinase inhibitors, biochemical, TCAMS library (AID 1159588; cut-off not given, nearly all actives have IC50 up to about 0.91 µM); conditions: recombinant PfCDPK4, Kinase-Glo ATP depletion luminescence
Chain of Calcium-dependent protein kinase 4 (Plasmodium falciparum (isolate 3D7)) (Q8IBS5 whole entry, looked up): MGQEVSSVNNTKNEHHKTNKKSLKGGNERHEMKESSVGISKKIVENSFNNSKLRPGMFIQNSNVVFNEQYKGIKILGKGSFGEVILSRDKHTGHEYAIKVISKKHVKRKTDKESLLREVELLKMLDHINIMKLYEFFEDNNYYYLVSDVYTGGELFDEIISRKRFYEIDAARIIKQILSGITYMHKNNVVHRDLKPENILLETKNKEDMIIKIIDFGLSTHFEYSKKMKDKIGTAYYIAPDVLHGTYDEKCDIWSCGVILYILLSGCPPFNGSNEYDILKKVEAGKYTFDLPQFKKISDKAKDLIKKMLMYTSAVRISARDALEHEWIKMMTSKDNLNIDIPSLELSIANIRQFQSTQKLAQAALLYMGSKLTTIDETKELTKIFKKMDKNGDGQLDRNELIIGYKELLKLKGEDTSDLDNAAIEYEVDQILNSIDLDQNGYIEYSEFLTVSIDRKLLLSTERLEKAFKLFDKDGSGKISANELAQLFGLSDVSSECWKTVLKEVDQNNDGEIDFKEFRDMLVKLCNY

F380Y = assay: modulators of BK channel variants, profiling panel, selectivity assay, cell-based, U2OS BacMam, thallium flux, beta subunits (AID 1259406;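 active = thallium flux through the channel raised or lowered by more than 3 SD from vehicle-only wells, actives on both sides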;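 also: initial slope of Thallos dye fluorescence rise after thallium is added; log ratio against the mean of 0.3% DMSO vehicle wells on the same plate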); conditions: at 30 µM
F380Y/beta2Delta = assay: as above; conditions: at 30 µM
R275C = assay: as above; conditions: at 30 µM
R275C/beta1 = assay: as above; conditions: at 30 µM
R275C/beta2Delta = assay: as above; conditions: at 30 µM
R275C/Slo1WT/beta2 = assay: as above; conditions: at 30 µM
[9] = liver-stage malaria parasite growth inhibition, primary screen, cell-based, HepG2, luciferase luminescence, HepG2 viability (AID 624349; in the data active = parasite load remaining mostly below about 12%, no sharp cut-off; inactive = mostly above about 10%;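 also: 100% = mean of DMSO negative control wells on the same plate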); conditions: P. berghei liver stage in HepG2, luciferase luminescence, concentration not given here; parasite load remaining: stronger effect = lower value; viability: measured here: HepG2 viability without parasites
[10] = sensitizers of A549 cells to miR-34 induction, primary screen, imaging, A549 dox-inducible miR-34, nuclei and caspase counts (AID 1347080;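 active = compounds whose cell count with miR-34 switched on is under 0.7 times the count with it off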); conditions: A549 miR-34 inducible, Hoechst nuclei count, 48 h
[11] = Cy5 fluorescence interference with SSB-bound oligo, artefact control for HCV NS3 helicase inhibitor project, biochemical, NIH Clinical Collection, E. coli SSB (AID 743268)
[12] = tested on: Hepatitis C virus NS3 helicase; assay: HCV NS3 helicase inhibitors, primary screen, biochemical, fluorescence polarization, NIH Clinical Collection (AID 743270); conditions: NS3 helicase binding to Cy5-dT15 DNA, stronger effect = higher value, concentration not given here
[13] = target: Single-stranded DNA-binding protein (Escherichia coli (strain K12)) (UniProt P0AGE0); assay: E. coli SSB displacement from DNA, counter-screen for HCV NS3 helicase inhibitor project, biochemical, fluorescence polarization, NIH Clinical Collection (AID 743271; in the data active = inhibition above about 28%); conditions: stronger effect = higher value, concentration not given here
[14] = fluorescence interference in NS3h assay format, artefact control for HCV NS3 helicase inhibitor project, biochemical, NIH Clinical Collection (AID 743272); conditions: fluorescence interference counterscreen, stronger effect = lower value;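 also: HCV NS3 helicase with a Cy5 labelled single stranded DNA probe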
[15] = measured here: relative caspase fold change +Dox/-Dox
[16] = measured here: total cells with miR-34 induction, stronger effect = lower value
[17] = measured here: total cells without miR-34 induction

CC[C@H]1CN2CC[C@@H]1C[C@H]2[C@H](O)c1ccnc2ccc(OC)cc12
active: growth inhibition [1] 61% | growth inhibition [4] 100%
inactive: inhibition [2] -8% | inhibition [3] -4% | outcome [5] | outcome [6] | outcome [7] | outcome [8]

CSC(=NCc1ccccc1Cl)NC(N)=N[N+](=O)[O-]
inactive: log fold change Tl+ flux (F380Y) 0.0102 | log fold change Tl+ flux (F380Y/beta2Delta) 0.00986 | log fold change Tl+ flux (R275C) -0.0153 | log fold change Tl+ flux (R275C/beta1) -0.0278 | log fold change Tl+ flux (R275C/beta2Delta) 0.0233 | log fold change Tl+ flux (R275C/Slo1WT/beta2) -0.0343

Cc1ccc(C2(O)C[C@H]3CC[C@@H](C2)N3C)cc1 (stereo partly specified)
inactive: growth inhibition [1] 16% | inhibition [2] -6% | inhibition [3] -4% | outcome [5] | outcome [6] | outcome [7] | outcome [8]
active: growth inhibition [4] 92%

CN1CCC(O)(c2ccc(Br)cc2)C(C(O)c2ccc(Br)cc2)C1 (stereo unspecified)
active: growth inhibition [1] 99% | growth inhibition [4] 98%
inactive: inhibition [2] 28% | inhibition [3] -5% | outcome [5] | outcome [6] | outcome [7] | outcome [8]

CCCCCCC(CC)c1cc(O)c2c(c1)OC(C)(C)c1ccncc1-2 (stereo unspecified)
inactive: inhibition [2] -1% | inhibition [3] -6% | outcome [5] | outcome [6] | outcome [7] | outcome [8]
active: growth inhibition [1] 52% | growth inhibition [4] 94%

S=C(Nc1ccccc1Cl)NC1CCC(CN2CCC(c3c[nH]c4ccccc34)CC2)CC1 (stereo unspecified)
inactive: growth inhibition [1] 12% | inhibition [2] 31% | inhibition [3] 8% | outcome [5] | outcome [6] | outcome [7] | outcome [8]
active: growth inhibition [4] 90%

CC(Cc1ccc(NC(=O)[C@H](C)NCCc2cccc(Cl)c2)cc1)NCCc1cccc(Cl)c1 (stereo partly specified)
inactive: inhibition [3] 2% | outcome [5] | outcome [6] | outcome [7] | outcome [8]
active: growth inhibition [1] 54% | inhibition [2] 99% | growth inhibition [4] 100%

CCC1=C[C@@H]2CN(C1)Cc1c([nH]c3ccccc13)[C@@](C(=O)OC)(c1cc3c(cc1OC)N(C)[C@H]1[C@@](O)(C(=O)OC)[C@H](O)[C@]4(CC)C=CCN5CC[C@]31[C@@H]54)C2
active: growth inhibition [1] 99% | growth inhibition [4] 98%
inactive: inhibition [3] -1% | outcome [5] | outcome [6] | outcome [7] | outcome [8]

NC(N)=NC(=O)Nc1ccc([N+](=O)[O-])c(Cl)c1
active: growth inhibition [4] 90%
inactive: growth inhibition [1] 12% | inhibition [3] -10% | outcome [5] | outcome [6] | outcome [7] | outcome [8]

COC(=O)c1ccc(CC(C)NCC(O)c2ccc(Cl)c(Cl)c2)cc1 (stereo unspecified)
inactive: growth inhibition [1] 33% | inhibition [2] -1% | inhibition [3] 0% | outcome [5] | outcome [6] | outcome [7] | outcome [8]
active: growth inhibition [4] 87%

CCOC(=O)c1cncn1[C@H](C)c1ccccc1
9210: cell count [10, 16]
inactive: parasite load remaining [9] 110% | fold change ([10]; stronger effect = lower value) 0.964 | log fold change Tl+ flux (F380Y) -0.0483 | log fold change Tl+ flux (F380Y/beta2Delta) -0.0261 | log fold change Tl+ flux (R275C) 0.000434 | log fold change Tl+ flux (R275C/beta1) 0.000109 | log fold change Tl+ flux (R275C/beta2Delta) 0.0419 | log fold change Tl+ flux (R275C/Slo1WT/beta2) 0.023
0.785: fold change [10, 15]
9560: cell count [10, 17]
75.6%: viability [9]

CC(Cc1ccc(OCCOc2ccccc2)cc1)NCC(O)c1cccc(C(F)(F)F)c1 (stereo unspecified)
active: growth inhibition [1] 76% | growth inhibition [4] 91%
inactive: inhibition [2] 16% | inhibition [3] -6% | outcome [5] | outcome [6] | outcome [7] | outcome [8]

CC(=O)N(Cc1cccc(-c2cccc(CNCCc3ccccc3)c2)c1)C1CCN(Cc2ccccc2)CC1
active: growth inhibition [1] 57% | growth inhibition [4] 100%
inactive: inhibition [2] 22% | inhibition [3] -3% | outcome [5] | outcome [6] | outcome [7] | outcome [8]

O=C(/C=C/c1ccccc1O)NC1CCC(CN2CCC(c3c[nH]c4ccccc34)CC2)CC1 (stereo unspecified)
active: growth inhibition [4] 101% and 103%
73% (active) and 45% (inactive): growth inhibition [1]
inactive: inhibition [2] 11% and 22% | inhibition [3] -1% and 5% | outcome [5] | outcome [6] | outcome [7] | outcome [8]

CN1CC=C(c2c[nH]c3ccc(C(=O)c4nccs4)cc23)CC1
inactive: inhibition [3] 7% | outcome [5] | outcome [6] | outcome [7] | outcome [8]
active: growth inhibition [1] 73% | growth inhibition [4] 89%

CCC(C)(C)N[C@@H](C)[C@@H](O)c1ccc(C(F)(F)F)cc1
inactive: inhibition [3] 2% | outcome [5] | outcome [6] | outcome [7] | outcome [8]
active: growth inhibition [1] 90% | growth inhibition [4] 97%

NCCc1ccccn1
10100 and 8480: cell count [10, 17]
1.57 and 1.54: fold change [10, 15]
inactive: parasite load remaining [9] 52.1% | fluorescence ratio [11] 1 | inhibition [12] -1.19% | inhibition [13] -1.64% | fluorescence ratio [14] 1 | fold change ([10]; stronger effect = lower value) 1.03 | fold change ([10]; stronger effect = lower value, cell number ratio, induced over uninduced) 1.05 | log fold change Tl+ flux (F380Y) -0.0264 | log fold change Tl+ flux (F380Y/beta2Delta) -0.0265 | log fold change Tl+ flux (R275C) -0.0283 | log fold change Tl+ flux (R275C/beta1) -0.0664 | log fold change Tl+ flux (R275C/beta2Delta) -0.0248 | log fold change Tl+ flux (R275C/Slo1WT/beta2) -0.0103
10400 and 8860: cell count [10, 16]
95.2%: viability [9]

Cc1ccc(CC(C)NC[C@H](O)c2cccc(Cl)c2)cc1 (stereo partly specified)
inactive: growth inhibition [1] 47% | inhibition [2] 15% | inhibition [3] -3% | outcome [5] | outcome [6] | outcome [7] | outcome [8]
active: growth inhibition [4] 96%
